Hits are enriched below; roughly 2.2% of the tested compounds scored in any of these assays.
H9c2 protect = modulators protecting cardiomyocytes from myocardial damage. H9c2 cardiomyocytes, H2O2 injury protection, ATPLite, 2 h. protection from H2O2 cell death, % at 20 µM. 360,000 compounds, 0.63% hits. AID 588492;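 active = compounds giving at least 50% protection of heart cells from peroxide-induced death in the single-dose screen, raw or plate-pattern-corrected value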
PLCg1 inh = blocks human PLC-gamma1 enzyme activity; 370,000 compounds, 0.84% hits; P19174; AID 720700; purified PLC-gamma1, fluorogenic substrate, fluorescence; inhibition, % at 12.2 µM; in the data active = inhibition above about 9.5%
FAS TE block = blocks the thioesterase domain of human fatty acid synthase | inhibition, % at 15 µM | 360,000 compounds, 0.67% hits | recombinant FAS-TE, OMFH fluorogenic substrate, fluorescence endpoint;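 active = compounds whose normalised, plate-corrected inhibition of enzyme fluorescence in the single-dose primary screen is 50% or more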
PLCb3 inh = PLC-beta3 (human) inhibition, primary screen. Q01970. inhibition, % at 12.2 µM. 370,000 compounds, 0.18% hits. Purified PLC-beta3, fluorogenic substrate, fluorescence; in the data active = inhibition above about 11%
Each line names hits and unclear results; the compound was inactive in the other large screens.

Cc1nnc(SCC(=O)N2CC(=O)Nc3ccccc32)n1Cc1ccccc1	none
COc1ccc(Cl)cc1-c1nc(-c2ccc(NC(=O)c3cccs3)cc2)no1	H9c2 protect 56.0 (no result: PLCg1 inh, PLCb3 inh)
O=C(N/N=C/c1cc([N+](=O)[O-])ccc1O)C(O)(c1ccccc1)c1ccccc1	H9c2 protect 60.8
N=c1c2c(ccn1CCCc1ccccc1)Oc1ccc3ccccc3c1C2c1ccccc1 (stereo unspecified)	none (no result: H9c2 protect, FAS TE block)
CCOC(=O)[C@H]1[C@H]2COc3ccc(Br)cc3[C@@H]2N2C(=O)c3cc(F)c(F)cc3NC(=O)[C@@]12C	none
O=C(COC(=O)CNC(=O)c1ccccc1F)NC1CC1	none
O=C(CC1CCCC1)N1CC[C@H]2[C@H](CCCN2Cc2ccccc2)C1	none (no result: H9c2 protect, FAS TE block)
COCCNC(=O)C1CCCN(C(=O)c2cncc(Br)c2)CC1 (stereo unspecified)	none
CC(C)C[C@@H]1COc2cc(Br)ccc2S(=O)(=O)N1Cc1cn(Cc2ccc(F)cc2)nn1	none (no result: H9c2 protect, FAS TE block)
Cc1cc(C(C#N)c2ccc(Cl)cc2)c(Cl)cc1NC(=O)c1cc(I)cc(I)c1O (stereo unspecified)	FAS TE block 57.2
Cc1cccc(C)c1-n1nnnc1C(c1ccccc1OC(F)(F)F)N1CCN(C/C=C/c2ccccc2)CC1 (stereo unspecified)	PLCg1 inh 12.1
C/C(=N\NC(=O)c1cc(-c2cccnc2)nc2ccccc12)c1ccc(O)cc1O	H9c2 protect 52
CCCSc1nnc(-c2cccc(S(=O)(=O)N(C)C)c2)n1-c1cc(OC)ccc1OC	none
CC(=O)NC(C)(c1ccccc1)c1nc(-c2cnc3ccccc3c2)cs1 (stereo unspecified)	none
Cc1sc2ncnc(N/N=C/c3ccccc3O)c2c1C	H9c2 protect 54
COC(=O)c1cccc(Nc2nc(-c3cccnc3)nc3ccccc23)c1	H9c2 protect 51.2
Cc1ccccc1NC(=O)CCC(=O)N/N=C/c1cc([N+](=O)[O-])ccc1O	none
CC(C)c1ccc(S(=O)(=O)N2CCN(CC(=O)c3ccc(O)c(O)c3)CC2)cc1	H9c2 protect 55.5
Cc1sc2nc(SCC(=O)N(C)C)[nH]c(=O)c2c1C	H9c2 protect 73.1
CCOC(=O)C1=C(COC(=O)c2cccc(Br)c2)NC(=O)NC1C (stereo unspecified)	none
Cc1ccc(CNC(=O)O[C@H]2CC[C@@]34CCCN3C(=O)CCC[C@H]4C2)o1	none (no result: H9c2 protect, FAS TE block)
O=C(N/N=C/c1ccc(O)c(O)c1O)/C(=C/c1ccc([N+](=O)[O-])cc1)NC(=O)c1ccccc1	H9c2 protect 60.9
C/C(=N\NC(=O)COc1ccccc1-c1ccccc1)c1ccc(O)cc1O	H9c2 protect 54
Cc1oc2ccc(OC(C(=O)O)c3ccccc3)cc2c1C(=O)O (stereo unspecified)	PLCg1 inh 9.9
CCOC(=O)c1cccc(Nc2nc(-c3cccnc3)nc3ccccc23)c1	H9c2 protect 54.7
O[C@H](COc1ccc(Cl)cc1)CN1CCC(C(O)(c2ccccc2)c2ccccc2)CC1	none (no result: H9c2 protect, FAS TE block)
Cc1ccc2c(c1)C1CN(C)CCC1N2S(=O)(=O)c1ccc(C#N)cc1 (stereo unspecified)	none
N#C/C(=C\c1ccc(Sc2nc3ccccc3[nH]2)o1)c1ccccc1	none
O=C(CC1C[C@H](C(=O)N2CCCCC2)[C@@]2(CCc3ccccc3)c3[nH]c4ccccc4c3CCN2C1=O)NCc1ccco1 (stereo partly specified)	none
Cc1ccc(-c2cc(C(=O)NN=Cc3ccc(N(C)C)cc3)[nH]n2)cc1C	none (no result: H9c2 protect, FAS TE block)
O=C(NCc1cccs1)C1CCN(S(=O)(=O)c2cccc3ccccc23)CC1	none (no result: H9c2 protect, FAS TE block)
COc1cccc(/C=N/NC(=O)CNC(=O)c2ccncc2)c1O	H9c2 protect 60
Cc1cccc([C@@H]2[C@@H]3C(=O)N(Cc4ccccc4)C(=O)[C@@H]3[C@]3(CC(C)C)C(=O)N(c4cccc(Br)c4)C(=O)N23)c1	FAS TE block 88 (no result: PLCg1 inh, PLCb3 inh)
COc1cc(NC(=O)c2cc3c(C)nc4ccccc4c3o2)cc(OC)c1OC	H9c2 protect 66.3
CC(C)(C)C(=O)Nc1ccc(C(=O)N/N=C/c2ccccc2OC(=O)c2ccccc2)cc1	H9c2 protect 52.5
Cc1nn(-c2ccccc2)c(C)c1/C=N/NC(=O)c1cc(C2CC2)[nH]n1	H9c2 protect 60.5
COc1cc(/C=C/c2nc(N)nc(-c3ccccc3O)n2)cc(OC)c1OC	none
COc1ccc(C2=CCN(C)C(=O)N2c2ccc([N+](=O)[O-])cc2)cc1	none (no result: H9c2 protect, FAS TE block)
Cc1cc(C(=O)N/N=C/c2cc(Br)ccc2OC(=O)c2ccccc2)n[nH]1	H9c2 protect 55.7
COc1ccc(NC(=O)CSc2nc(C)cc(=O)[nH]2)cc1OC	none (no result: H9c2 protect, FAS TE block)
O=C(c1cc2nc(-c3ccccc3)cc(-c3ccccc3)n2n1)N1CCCC1	none
CC1=CC(=O)O[C@@H]1[C@@]1(C)C[C@H]2OC(=O)C[C@H]3[C@@H](C)C(=O)C(O)=C1[C@@]23CO	none
COc1ccc(-c2csc(NC(=O)c3ccc(OCC(=O)N4CCOCC4)c(OC)c3)n2)cc1OC	H9c2 protect 80.7
COC(=O)C1=C(C)N(Cc2ccccc2C(F)(F)F)C(=NCc2ccc(OC)cc2)NC1c1ccc(Cl)cc1 (stereo unspecified)	none (no result: H9c2 protect, FAS TE block)
COc1ccc2c(c1)[C@H]1[C@H](CO2)[C@H](c2ccccc2)[C@]2(C)C(=O)Nc3cc(C)ccc3C(=O)N12	none
Cc1cccc(NC(=O)Nc2nc3ncccn3c2-c2ccccc2)c1	none (no result: H9c2 protect, FAS TE block)
CC(C)(NO)/C(=N/O)c1cccs1	PLCb3 inh 12
CC(C)(C)NC(=O)COC(=O)c1c2c(nc3ccccc13)CCC2	H9c2 protect 50.3
O=C(CN1C(=O)NC2(CCCCCC2)C1=O)Nc1cccc(F)c1	none
O=C(CCNC(=O)C1CCN(S(=O)(=O)c2ccccc2)CC1)NCc1ccc(Cl)c(Cl)c1	none
O=c1c(C=NCCCn2ccnc2)c(-c2ccccc2)[nH]n1-c1nc2ccccc2s1	none
CCc1ccc([C@H]2[C@@H]3C(=O)C[C@@H]4C(=O)N(CC)C(=O)[C@@H]4[C@@H]3CN2S(=O)(=O)c2ccc(C)cc2)cc1	none
CCC1Nc2ncnc(N3CCc4ccccc4C3)c2N(Cc2ccc(Cl)cc2)C1=O (stereo unspecified)	none
CCc1cc2c(nc1CC)CCCN2S(=O)(=O)c1c(C)noc1C	none (no result: H9c2 protect, FAS TE block)
COc1ccccc1[C@@H]1C(c2ccc(F)cc2)=NN(c2ccccc2)[C@H]1C(=O)N1CCOC1=O	FAS TE block 84
C/C(=N\NS(=O)(=O)c1ccc(C)c([N+](=O)[O-])c1)c1cc2ccccc2o1	none
COC(=O)[C@]12C[C@H](CC(=O)NCc3ccccc3)C(=O)N(CCc3ccc(OC)c(OC)c3)C1=C[C@H](C(C)C)O[C@@H]2C1CC1	none (no result: H9c2 protect, FAS TE block)
CCOc1ccc(C(=O)N(CC(=O)Nc2cccc(C)c2C)CC2CCCO2)cc1OC (stereo unspecified)	none
COCC(=O)N1CCC(Oc2ccc(C(=O)N3C[C@H]4CC[C@H]3C4)cc2)CC1	none
Cc1ccc(NC(=S)NCCC(c2ccccc2)c2ccccc2)c(C)c1	none
O=C(O)c1ccc(N=Cc2c(O)ccc3oc4c(c23)CCCC4)cc1	H9c2 protect 62.5

Screens (PubChem BioAssay)
